Experimental data from PubChem BioAssay (EPA / NIEHS).
Several values for one entry are separate records, joined by “and”; a condition that tells them apart may be missing. Identical values can stand only once. Where a structure was tested more than once in an assay, its records may differ in their call. Activity calls are given as the source filed them. Rule for the calls: active = hit-call score of the fitted dose curve at least 0.9, where 1 is the maximum; inactive = score below 0.9.

What was measured:
Conditions in all cases: mRNA level, 48 h; actives raise or lower the signal
[1] = read-out: Interleukin 6 Receptor (IL6R), IL6R (gene 3570); assay: LTEA_HepaRG_IL6R: Life Technologies and Expression Analysis (LTEA) Assay for Interleukin 6 Receptor (IL6R) using HepaRG (AID 2283510)
Procedure, shortened: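 Readout is IL6R transcript level by TaqMan qRT-PCR, normalized to three housekeeping genes and fitted bidirectionally against 0.5% DMSO controls. Human HepaRG cells received chemicals for 48 h in serum-free induction medium, highest concentration 100 uM.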

[2] = read-out: Potassium channel subfamily K member 1 (KCNK1), KCNK1 (gene 3775); assay: LTEA_HepaRG_KCNK1: Life Technologies and Expression Analysis (LTEA) Assay for Potassium channel subfamily K member 1 (KCNK1) using HepaRG (AID 2283511)
Procedure, shortened: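 Differentiated human HepaRG cells in serum-free induction medium were exposed in duplicate for 48 h to 8 half-log concentrations up to 100 uM in 0.5% DMSO. KCNK1 mRNA was measured by TaqMan qRT-PCR, normalized to ACTB, GAPDH and POLR2A, and fitted bidirectionally versus DMSO.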

[3] = read-out: Keratin 19 (KRT19), KRT19 (gene 3880); assay: LTEA_HepaRG_KRT19: Life Technologies and Expression Analysis (LTEA) Assay for Keratin 19 (KRT19) using HepaRG (AID 2283512)
Procedure, shortened: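 HepaRG, 48 h chemical exposure, 8-pt half-log CRC from 100 uM, 0.5% DMSO vehicle, duplicates. Readout: TaqMan qRT-PCR of KRT19 mRNA, housekeeping-normalized (ACTB/GAPDH/POLR2A). Bidirectional fit vs DMSO baseline.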

[4] = read-out: JUN Transcription Factor, JUN (gene 3725); assay: LTEA_HepaRG_JUN: Life Technologies and Expression Analysis (LTEA) Assay for JUN Transcription Factor using HepaRG (AID 2283513)
Procedure, shortened: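 Cells plated 48 h, medium switched to serum-free induction medium, then dosed 48 h (100 uM top, half-log dilutions, 0.5% DMSO). RNA isolated; JUN measured by qRT-PCR against three housekeeping genes; gain or loss fitted relative to DMSO.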

[5] = read-out: Lipase C (LIPC), LIPC (gene 3990); assay: LTEA_HepaRG_LIPC: Life Technologies and Expression Analysis (LTEA) Assay for Lipase C (LIPC) using HepaRG (AID 2283514)
Procedure, shortened: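 Differentiated human HepaRG cells in serum-free induction medium were exposed in duplicate for 48 h to eight concentrations (top 100 uM, half-log steps, 0.5% DMSO). LIPC mRNA was quantified by TaqMan qRT-PCR, normalized to ACTB, GAPDH and POLR2A, with bidirectional fitting versus DMSO.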

[6] = read-out: Lipoprotein lipase (LPL), LPL (gene 4023); assay: LTEA_HepaRG_LPL: Life Technologies and Expression Analysis (LTEA) Assay for Lipoprotein lipase (LPL) using HepaRG (AID 2283515)
Procedure, shortened: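 Differentiated human HepaRG cells in serum-free induction medium were exposed in duplicate for 48 h to eight half-log concentrations (top 100 uM) in 0.5% DMSO. LPL mRNA was quantified by TaqMan qRT-PCR, normalized to ACTB, GAPDH and POLR2A.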

[7] = read-out: MicroRNA 122 (MIR122), gene 406906; assay: LTEA_HepaRG_MIR122: Life Technologies and Expression Analysis (LTEA) Assay for MicroRNA 122 (MIR122) using HepaRG (AID 2283516); note: the transcript read is the microRNA miR-122
Procedure, shortened: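 HepaRG plated 48 h, switched to serum-free induction medium, then treated in duplicate for 48 h (100 uM top, half-log steps, 0.5% DMSO vehicle). RNA isolated, qRT-PCR performed, concentration-response fitted both directions relative to DMSO.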

MYC, MYC (gene 4609) = assay: LTEA_HepaRG_MYC: Life Technologies and Expression Analysis (LTEA) Assay for MYC using HepaRG (AID 2283518)
Procedure, shortened: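 qRT-PCR read-out of MYC transcript (Fluidigm TaqMan, housekeeping-normalized) after 48 h chemical exposure of HepaRG cells; eight concentrations, top 100 uM, half-log steps. Bidirectional curve fitting against 0.5% DMSO vehicle baseline.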

[8] = read-out: matrix metalloproteinase-3 (MMP3), MMP3 (gene 4314); assay: LTEA_HepaRG_MMP3: Life Technologies and Expression Analysis (LTEA) Assay for matrix metalloproteinase-3 (MMP3) using HepaRG (AID 2283519)
Procedure, shortened: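 Differentiated human HepaRG cells, plated 48 h on collagen I, were exposed in duplicate for 48 h in serum-free induction medium to eight half-log concentrations up to 100 uM in 0.5% DMSO. MMP3 mRNA was quantified by TaqMan qRT-PCR, normalised to ACTB, GAPDH and POLR2A.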

[9] = read-out: Paternally Expressed 10 (PEG10), PEG10 (gene 23089); assay: LTEA_HepaRG_PEG10: Life Technologies and Expression Analysis (LTEA) Assay for Paternally Expressed 10 (PEG10) using HepaRG (AID 2283520)
Procedure, shortened: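 HepaRG, 48 h post-plating → serum-free induction medium → 48 h chemical exposure (duplicate, 8-pt, max 100 uM, half-log, 0.5% DMSO) → lysis in RLT → TaqMan qRT-PCR for PEG10, ACTB/GAPDH/POLR2A normalisation.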

[10] = read-out: Nuclear factor NF-kappa-B p105 subunit (Homo sapiens) (UniProt P19838); assay: LTEA_HepaRG_NFKB1: Life Technologies and Expression Analysis (LTEA) Assay for Nuclear Factor Kappa B Subunit 1 (NFKB1) using HepaRG (AID 2283521)
Procedure, shortened: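 Differentiated human HepaRG cells were exposed for 48 h in serum-free induction medium to eight concentrations (top 100 uM, half-log steps, 0.5% DMSO), in duplicate. NFKB1 mRNA was measured by TaqMan qRT-PCR, normalized to ACTB/GAPDH/POLR2A, and fitted bidirectionally against DMSO.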

[11] = read-out: Protein phosphatase 2A (PPP2R4), PTPA (gene 5524); assay: LTEA_HepaRG_PPP2R4: Life Technologies and Expression Analysis (LTEA) Assay for Protein phosphatase 2A (PPP2R4) using HepaRG (AID 2283522)
Procedure, shortened: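 Readout is PPP2R4 transcript level by microfluidic qRT-PCR after 48 h chemical treatment of human HepaRG liver cells. Concentrations spanned 100 uM downward in half-log steps; gain or loss of signal was fitted relative to DMSO.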

[12] = read-out: Phosphatase and tensin (PTEN), PTEN (gene 5728); assay: LTEA_HepaRG_PTEN: Life Technologies and Expression Analysis (LTEA) Assay for Phosphatase and tensin (PTEN) using HepaRG (AID 2283523)
Procedure, shortened: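 Differentiated human HepaRG cells, plated 48 h then switched to serum-free induction medium, were exposed in duplicate for 48 h to eight half-log concentrations up to 100 uM in 0.5% DMSO. PTEN mRNA measured by TaqMan qRT-PCR, normalized to ACTB/GAPDH/POLR2A, bidirectional fit versus DMSO.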

[13] = read-out: Nuclear factor erythroid 2-related factor 2 (Homo sapiens) (UniProt Q16236); assay: LTEA_HepaRG_NFE2L2: Life Technologies and Expression Analysis (LTEA) Assay for Nuclear factor erythroid 2-related factor 2 (NFE2L2) Transcription Factor using HepaRG (AID 2283527)
Procedure, shortened: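 Differentiated human HepaRG cells in serum-free induction medium were exposed for 48 h to eight concentrations (top 100 uM, half-log dilutions, 0.5% DMSO), in duplicate. NFE2L2 mRNA was quantified by TaqMan qRT-PCR, normalized to ACTB, GAPDH and POLR2A, with bidirectional fitting versus DMSO.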

[14] = read-out: succinate dehydrogenase complex iron sulfur subunit B (SDHB), SDHB (gene 6390); assay: LTEA_HepaRG_SDHB: Life Technologies and Expression Analysis (LTEA) Assay for succinate dehydrogenase complex iron sulfur subunit B (SDHB) using HepaRG (AID 2283528)
Procedure, shortened: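 HepaRG, 48 h exposure, 8-pt half-log series from 100 uM in 0.5% DMSO, duplicates. Readout: SDHB mRNA by Fluidigm qRT-PCR vs housekeeping genes; bidirectional fit relative to DMSO.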

[15] = read-out: Signal transducer and activator of transcription 3 (Homo sapiens) (UniProt P40763); assay: LTEA_HepaRG_STAT3: Life Technologies and Expression Analysis (LTEA) Assay for Signal transducer and activator of transcription (STAT3) using HepaRG (AID 2283529)
Procedure, shortened: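 Differentiated human HepaRG cells in serum-free induction medium were exposed in duplicate for 48 h to eight half-log concentrations up to 100 uM in 0.5% DMSO. STAT3 mRNA was quantified by TaqMan qRT-PCR, normalized to ACTB, GAPDH and POLR2A, and fitted bidirectionally against DMSO.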

[16] = read-out: solute carrier (SLC22A1), SLC22A1 (gene 6580); assay: LTEA_HepaRG_SLC22A1: Life Technologies and Expression Analysis (LTEA) Assay for solute carrier (SLC22A1) using HepaRG (AID 2283524)
Procedure, shortened: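 Human HepaRG cells were plated 48 h, switched to serum-free induction medium, then exposed in duplicate for 48 h to 8-point half-log series from 100 uM in 0.5% DMSO. SLC22A1 mRNA measured by qRT-PCR, normalized to ACTB/GAPDH/POLR2A, fitted bidirectionally versus DMSO.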

[17] = read-out: Pyruvate Dehydrogenase Kinase 4 (PDK4), PDK4 (gene 5166); assay: LTEA_HepaRG_PDK4: Life Technologies and Expression Analysis (LTEA) Assay for Pyruvate Dehydrogenase Kinase 4 (PDK4) using HepaRG (AID 2283525)
Procedure, shortened: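 Differentiated human HepaRG cells, pre-cultured 48 h, were exposed in duplicate for 48 h in serum-free induction medium to eight half-log concentrations up to 100 uM in 0.5% DMSO. PDK4 mRNA was quantified by qRT-PCR, normalized to ACTB, GAPDH and POLR2A, bidirectional fitting versus DMSO.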

[18] = read-out: NAD(P)H dehydrogenase [quinone] 1 (NQO1), NQO1 (gene 1728); assay: LTEA_HepaRG_NQO1: Life Technologies and Expression Analysis (LTEA) Assay for NAD(P)H dehydrogenase [quinone] 1 (NQO1) using HepaRG (AID 2283526)
Procedure, shortened: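 HepaRG, 48 h post-plating → serum-free induction medium → test chemical 48 h (duplicate, 100 uM top, half-log x8, 0.5% DMSO) → RNA isolation → qRT-PCR, ACTB/GAPDH/POLR2A normalization; bidirectional curve fit vs DMSO baseline.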

Measured: AC50

Sequence of Nuclear factor erythroid 2-related factor 2 (Homo sapiens) (Q16236 whole entry, looked up): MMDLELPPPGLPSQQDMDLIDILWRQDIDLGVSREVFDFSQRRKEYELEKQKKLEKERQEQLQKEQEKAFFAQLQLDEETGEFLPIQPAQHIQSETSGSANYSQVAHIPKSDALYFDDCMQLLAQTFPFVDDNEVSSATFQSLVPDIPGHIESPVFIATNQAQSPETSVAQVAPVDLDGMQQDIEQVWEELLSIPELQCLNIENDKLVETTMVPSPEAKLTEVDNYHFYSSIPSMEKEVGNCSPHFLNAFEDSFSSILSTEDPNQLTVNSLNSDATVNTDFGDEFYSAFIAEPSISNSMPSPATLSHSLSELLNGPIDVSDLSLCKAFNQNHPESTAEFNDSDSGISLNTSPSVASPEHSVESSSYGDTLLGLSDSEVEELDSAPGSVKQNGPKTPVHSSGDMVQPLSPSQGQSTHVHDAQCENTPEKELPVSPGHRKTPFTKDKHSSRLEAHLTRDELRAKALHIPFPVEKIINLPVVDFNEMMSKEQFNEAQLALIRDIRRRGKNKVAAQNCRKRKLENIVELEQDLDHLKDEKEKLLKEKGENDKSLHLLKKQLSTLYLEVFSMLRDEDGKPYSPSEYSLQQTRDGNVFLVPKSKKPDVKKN
Sequence of Nuclear factor NF-kappa-B p105 subunit (Homo sapiens) (P19838 whole entry, looked up): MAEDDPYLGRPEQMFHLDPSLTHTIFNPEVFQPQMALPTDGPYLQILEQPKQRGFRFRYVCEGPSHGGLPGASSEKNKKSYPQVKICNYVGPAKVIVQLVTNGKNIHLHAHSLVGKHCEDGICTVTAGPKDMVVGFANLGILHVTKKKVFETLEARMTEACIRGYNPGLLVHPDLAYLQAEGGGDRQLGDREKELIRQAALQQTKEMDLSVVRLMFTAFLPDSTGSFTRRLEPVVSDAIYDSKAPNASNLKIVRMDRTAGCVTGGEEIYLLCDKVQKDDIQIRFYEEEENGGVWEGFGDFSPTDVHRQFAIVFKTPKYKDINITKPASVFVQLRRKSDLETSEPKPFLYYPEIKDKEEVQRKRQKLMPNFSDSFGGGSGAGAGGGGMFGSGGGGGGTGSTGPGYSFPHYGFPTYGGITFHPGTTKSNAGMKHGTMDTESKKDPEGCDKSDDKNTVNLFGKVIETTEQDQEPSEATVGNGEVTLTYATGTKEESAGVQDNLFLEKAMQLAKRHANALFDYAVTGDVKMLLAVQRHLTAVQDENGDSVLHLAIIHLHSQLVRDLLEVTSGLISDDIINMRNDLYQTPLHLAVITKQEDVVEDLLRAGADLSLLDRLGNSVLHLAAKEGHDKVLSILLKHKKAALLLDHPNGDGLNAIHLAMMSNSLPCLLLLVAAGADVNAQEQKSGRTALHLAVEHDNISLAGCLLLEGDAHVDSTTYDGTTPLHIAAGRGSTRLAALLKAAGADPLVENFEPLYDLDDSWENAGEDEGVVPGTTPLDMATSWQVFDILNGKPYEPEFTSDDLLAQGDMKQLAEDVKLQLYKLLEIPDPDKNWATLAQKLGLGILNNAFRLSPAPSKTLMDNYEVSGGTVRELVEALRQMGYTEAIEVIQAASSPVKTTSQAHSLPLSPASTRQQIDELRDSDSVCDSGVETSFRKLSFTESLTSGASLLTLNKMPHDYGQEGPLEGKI
Sequence of Signal transducer and activator of transcription 3 (Homo sapiens) (P40763 whole entry, looked up): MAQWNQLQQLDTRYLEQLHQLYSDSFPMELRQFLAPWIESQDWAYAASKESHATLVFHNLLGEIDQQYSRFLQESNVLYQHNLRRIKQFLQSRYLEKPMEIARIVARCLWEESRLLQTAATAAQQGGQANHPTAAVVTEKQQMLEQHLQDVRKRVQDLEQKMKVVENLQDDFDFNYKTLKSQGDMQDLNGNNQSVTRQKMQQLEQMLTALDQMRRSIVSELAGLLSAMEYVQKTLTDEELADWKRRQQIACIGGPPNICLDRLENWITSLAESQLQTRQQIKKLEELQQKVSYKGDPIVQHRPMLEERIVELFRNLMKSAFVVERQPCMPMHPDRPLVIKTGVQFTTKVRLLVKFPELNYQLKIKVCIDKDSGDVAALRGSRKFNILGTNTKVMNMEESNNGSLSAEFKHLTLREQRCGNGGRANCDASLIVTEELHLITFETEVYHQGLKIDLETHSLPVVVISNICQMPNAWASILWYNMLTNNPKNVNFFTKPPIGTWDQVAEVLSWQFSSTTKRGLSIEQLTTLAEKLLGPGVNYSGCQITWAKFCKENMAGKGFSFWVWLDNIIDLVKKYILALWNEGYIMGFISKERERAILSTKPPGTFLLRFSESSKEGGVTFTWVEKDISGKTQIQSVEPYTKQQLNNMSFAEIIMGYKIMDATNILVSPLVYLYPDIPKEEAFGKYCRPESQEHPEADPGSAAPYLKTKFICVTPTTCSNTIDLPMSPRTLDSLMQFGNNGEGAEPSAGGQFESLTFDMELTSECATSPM

Oc1ccc(Cl)cc1Cc1ccccc1
inactive: [1] | [2] | [3] | [4] | [5] | [6] | [7] | MYC, MYC (gene 4609) | [8] | [10] | [11] | [12] | [13] | [14] | [15]
active: [1] 83.6 µM | [3] 50.5 µM | [5] 80.2 µM | [6] 82.2 µM and 89.3 µM | [7] 82.4 µM | [9] 89 µM and 77.3 µM and 78.6 µM | [10] 15.7 µM | [12] 86 µM

CC1(c2ccc(Oc3ccccc3)cc2)OC(=O)N(Nc2ccccc2)C1=O (stereo not drawn)
inactive: [1] | [12] | [14]
active: [2] 26.3 µM | [3] 2.79 µM | [4] 33.5 µM | [5] 21.5 µM | [6] 12.3 µM | [7] 10.6 µM | MYC, MYC (gene 4609) 10.2 µM | [8] 10.6 µM | [9] 6.47 µM | [11] 12.1 µM | [13] 23 µM | [15] 50.2 µM

CCC(C)Nc1c([N+](=O)[O-])cc(C(C)(C)C)cc1[N+](=O)[O-] (stereo not drawn)
active: [9] 29.9 µM
not listed: [10] | [16] | [17] | [18]
inactive: all other assays above

CNC(=O)Oc1cccc(N=CN(C)C)c1
not listed: [10] | [18]
inactive: all other assays above

C#CCN1C(=O)COc2cc(F)c(N3C(=O)C4=C(CCCC4)C3=O)cc21
active: [5] 26.3 µM | [9] 37.8 µM
not listed: [16] | [17] | [18]
inactive: all other assays above

O=S1OCC2C(CO1)C1(Cl)C(Cl)=C(Cl)C2(Cl)C1(Cl)Cl (stereo not drawn)
active: [1] 11.4 µM | [5] 62.7 µM | [6] 87.5 µM | [7] 89.1 µM | MYC, MYC (gene 4609) 77.5 µM
not listed: [16] | [17]
inactive: all other assays above

O=C(Nc1ccccc1)Nc1cnns1
active: [3] 50 µM | [5] 76.9 µM | [6] 81.5 µM | [7] 69.2 µM | MYC, MYC (gene 4609) 87.7 µM | [8] 91.2 µM | [9] 61.5 µM
not listed: [16] | [17] | [18]
inactive: all other assays above

CN1CSC(=S)N(C)C1
not listed: [16] | [17] | [18]
inactive: all other assays above

CNC(=O)CSP(=S)(OC)OC
not listed: [10] | [16] | [17] | [18]
inactive: all other assays above

ClC1C(Cl)C(Cl)C(Cl)C(Cl)C1Cl (stereo not drawn)
active: [9] 4.25 µM and 27.6 µM
not listed: [16] | [17] | [18]
inactive: all other assays above

N#CN
not listed: [16] | [17] | [18]
inactive: all other assays above

CC[C@H](C)[C@H]1O[C@]2(C=C[C@@H]1C)C[C@@H]1C[C@@H](C/C=C(\C)[C@@H](O[C@H]3C[C@H](OC)[C@@H](O[C@H]4C[C@H](OC)[C@@H](O)[C@H](C)O4)[C@H](C)O3)[C@@H](C)/C=C/C=C3\CO[C@@H]4[C@H](O)C(C)=C[C@@H](C(=O)O1)[C@]34O)O2 (tested in a mixture with another compound)
active: [1] 13.9 µM | [2] 16.8 µM | [3] 7.94 µM | [4] 18.8 µM | [5] 13.8 µM | [6] 13.5 µM | [7] 7.42 µM | MYC, MYC (gene 4609) 13.9 µM | [8] 40.2 µM | [9] 49.3 µM | [11] 47.7 µM | [12] 54.5 µM | [13] 14 µM | [14] 59.5 µM | [15] 46 µM
inactive: [10]
